DT40 TDP1 CPT = DT40-hTDP1 cell growth loss with CPT; 420,000 compounds, 12% hits; Potency, µM (highest dose often 46.2 µM), for the others: at the top dose activity change, negative = growth inhibition, hits mostly inhibitors; AID 686979; chicken DT40 Tdp1-/-;hTDP1 cells + 20 nM CPT, ATP luminescence, 48 h; further: potency means the concentration at half of the fitted maximal effect; nearly all actives have a fitted effect of over 55% in size
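Cell growth measured by CellTiter-Glo luminescence after a minimum 48 h, 37 C compound exposure with 20 nM CPT in Tdp1-knockout DT40 cells stably expressing hTDP1, seeded 400/well; qHTS titration format.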
IL-1B inflam inh = inflammasome signaling inhibition, IL-1 beta readout; 360,000 compounds, 4.7% hits; THP-1 LPS/ATP IL-1B secretion, AlphaLISA, 16 h; stronger effect = lower value; activity change, % at 57.5 µM; in the data active means activity change below about -50%; inconclusive means mostly about -30% to -49%
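Secreted IL-1B measured by AlphaLISA bead assay after 16 h compound exposure of THP-1 cells; compounds (final up to 57.5 uM) added 1 h before LPS (250 ng/mL) and ATP (1.25 mM) stimulation; lower signal means less secretion.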
HT1080 IDH1KD tx = HT-1080 IDH1 knockdown cell toxicity (counter line); HT-1080 IDH1 knockdown viability, ATP luminescence, 48 h; Potency, µM (highest dose often 46.1 µM), without a hit: top-dose activity, negative = toxicity, usual class: cytotoxic; 360,000 compounds, 2% hits; AID 686971;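 further: potency means the concentration at half of the fitted maximal effect; 0% = DMSO wells and -100% = cell-free medium wells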
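Luminescent ATP read-out (CellTiter-Glo, 10 min at room temperature) after 48 h compound exposure at 37 °C gave viability of IDH1-knockdown HT-1080 cells. Activity was normalised to DMSO and cell-free wells, then fitted as concentration-response curves.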
DT40 TDP1 no CPT = qHTS for Inhibitors of human tyrosyl-DNA phosphodiesterase 1 (TDP1): qHTS in cells in absence of CPT; DT40 Tdp1-/- hTDP1 cells, no CPT, ATP luminescence, 48 h; Potency, µM (doses to about 46.2 µM), for the others: at the highest dose activity change, negative = growth inhibition, hits mostly inhibitors; 420,000 compounds, 15% hits; AID 686978, 2013; further: potency means the concentration at half of the fitted maximal effect; nearly all actives have a fitted effect of over 55% in size
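Growth kinetics read by CellTiter-Glo luminescence after ≥48 hr at 37 °C. Cells: DT40 Tdp1-/- stably carrying human TDP1, 400 per well, compound exposure in the absence of CPT (DMSO vehicle).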
uPA surface inh = blocks generation of uPA at the cell surface; cell surface uPA generation assay, qHTS; Potency, µM (top dose mostly 38.3 µM), for inactives: top-dose activity change, negative = inhibition, most hits filed as inhibitors; 330,000 compounds, 0.31% hits; active means well fitted inhibition curve with a large enough effect; inconclusive means small, poorly fitted or top-dose-only effect; inactive means no such curve, though single readings can be large or run the other way; tested in mouse RAW 264.7 cells; further: potency means the concentration at half of the fitted maximal effect; nearly all actives have a fitted effect of over 55% in size
HT1080NT lethal = kills 2HG-producing HT-1080-NT fibrosarcoma cells | 360,000 compounds, 1.6% hits | HT-1080-NT fibrosarcoma viability, CellTiter-Glo ATP luminescence, 48 h | Potency, µM (series often up to 46.1 µM), inactives show top-dose activity, negative = less viability, usual class: cytotoxic | AID 686970;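 further: NT is the 2HG producing partner of a matched IDH1 knockdown line; potency means the concentration at half of the fitted maximal effect; 0% = DMSO-treated cells and -100% = media-only wells without cells; nearly all actives have a fitted effect of over 55% in size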
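A 48-hour cytotoxicity screen used HT-1080-NT cells plated 2 hours before compound delivery. ATP-based CellTiter-Glo luminescence measured viability, normalized to DMSO and no-cell controls.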
* marks the source's active call; other numbers are inactive results; ? = inconclusive; . = not tested or not shown; [ ] = another dose, or the depositor's remark. Most compounds without a hit are left out; they make up all but 19% or so of the library. Unless noted, the call rests on the fitted dose curve; in most records, active means well fitted curve in the direction sought with a large enough effect; inconclusive means small, poorly fitted or top-dose-only effect, or another doubt; inactive means no such curve, though single readings can be large; an effect the other way counts as inactive or inconclusive. Unless noted, on the % scale 0 is the no-effect control and ±100 the full control effect.

SMILES	DT40 TDP1 CPT	IL-1B inflam inh	HT1080 IDH1KD tx	DT40 TDP1 no CPT	uPA surface inh	HT1080NT lethal
C=CC1=CCN(S(=O)C(C)(C)C)[C@H]1CCO (stereo partly drawn)	-5%	22	12%	-7%	13%	8%
COc1cnc(N(C)C)nc1Sc1cccc(Cl)c1	?	-11	5%	?	-4%	-22%
Cc1nc(OCc2ccccc2)c2ccccc2n1	?	19	-16%	?	-6%	-10%
Cc1ccc(C(=O)Nc2ccc3ccccc3c2)cc1	-11%	-25	-27%	-15%	-16%	-20%
COc1ccc2ncccc2c1Cc1c(OC)ccc2ncccc12	15µM*	-75*	-11%	13µM*	0%	0%
Clc1cccc(CN2CCSCC2)c1	-16%	5	2%	3%	14%	8%
COC(=O)[C@H]1[C@H]2C[C@@H]3c4[nH]c5cc(OC)ccc5c4CCN3C[C@H]2C[C@@H](OC(=O)c2ccc(N)cc2)[C@@H]1OC	?	-25	1%	?	16%	0%
Cc1cc(C(=O)N2CCN(c3cccc(Cl)c3)CC2)c2c(C)nn(-c3ccccc3Cl)c2n1	?	.	.	29µM*	.	.
O=C(CSc1n[nH]c(-c2ccccn2)n1)Nc1ccc(Cl)cc1	6.5µM*	52	?	4.6µM*	-17%	?
CN1CCN(S(=O)(=O)c2ccc(N(C)Cc3ccc(C(F)(F)F)cc3)c([N+](=O)[O-])c2)CC1	10µM*	-85*	?	13µM*	-5%	?
Fc1ccc(CNCc2ccccc2Cl)cc1	-20%	-14	3%	-1%	-1%	26%
O=C(Nc1ccc(Cl)cc1Cl)c1cc(S(=O)(=O)N2CCN(c3ccccc3F)CC2)ccc1F	9.2µM*	.	.	8.2µM*	.	.
CCCCCCCCN1C(=O)[C@H](CC(=O)N2CCN(C(=O)c3ccco3)CC2)C[C@@]2(C(=O)OC)CC(C)(C)CC=C12	12µM*	-51*	?	15µM*	.	?
Cc1ccc(NC(=O)CSc2nc3n[nH]c(C)c3c(=N)n2-c2cccc(C)c2)cc1	5.8µM*	.	.	3.3µM*	.	.
O=C(NCC(=O)N1CCN(C(c2ccccc2)c2ccccc2)CC1)c1ccccc1Br	?	5	-19%	21µM*	.	-14%
CCC(=O)c1ccc(OCC(=O)N2CCc3cc(OC)c(OC)cc3C2)cc1	-27%	-9	-5%	-27%	-1%	-2%
O=C(NCCc1ccccc1)c1ccc(CSc2nc3ccncc3n2Cc2ccccc2)cc1	4.6µM*	.	.	?	.	.
O=C(CCn1ccnc1)Nc1cc(Cl)ccc1O	-17%	10	1%	?	0%	2%
COc1cc(OC)cc(C(=O)Nc2nc(-c3ccccc3)c(-c3ccccc3)o2)c1	7.3µM*	1	?	10µM*	?	?
Cc1ccc([N+](=O)[O-])cc1NC(=O)CN(c1ccccc1)S(=O)(=O)N(C)C	1%	.	.	-27%	.	.
Cc1ccccc1Cn1ccc(NC(=O)c2cnn3c(C(F)(F)F)cc(-c4ccco4)nc23)n1	?	-14	3%	15µM*	9%	-7%
COc1cccc(C(NC(C)=O)c2nc(-c3cccc4cccnc34)cs2)c1 (stereo not drawn)	?	38	1%	?	.	14%
O=C(Nc1ccon1)c1ccc(N2CCCCC2)c([N+](=O)[O-])c1	?	?	-3%	?	-16%	-1%
CC1=NN(C(=O)c2ccccc2Cl)C(O)(c2ccccc2)C1 (stereo not drawn)	-7%	-3	5%	4%	-1%	3%
OCC1OC(n2ccc3c(NO)ncnc32)C(O)C1O (stereo not drawn)	0.15µM*	-102*	0.41µM*	0.15µM*	-12%	1.6µM*
SMILES	DT40 TDP1 CPT	IL-1B inflam inh	HT1080 IDH1KD tx	DT40 TDP1 no CPT	uPA surface inh	HT1080NT lethal
COc1ccc(C(=O)CSc2nnc(-c3ccc(C)cc3)o2)cc1	-3%	1	-2%	-19%	.	1%
O=C1c2ccccc2C(c2nnnn2Cc2ccccc2)N1CCc1c[nH]c2ccccc12 (stereo not drawn)	?	-4	?	?	.	?
Cc1ccccc1Nc1cc(C(=O)NC2CCC(C)CC2)c2ccccc2n1 (stereo not drawn)	16µM*	.	.	12µM*	.	.
COc1ccc(-[n+]2c(C)cc(/C=C3\Sc4ccccc4N3C)cc2C)cc1	0.015µM*	-94*	2.3µM*	0.0073µM*	?	4.1µM*
CCCCCCN1C[C@H](O)[C@@H](n2cc(-c3ccc(F)cc3)nn2)C[C@@H]1c1ccccc1	21µM*	-20	?	21µM*	.	?
Cc1ccc(/C=C/C(=O)Nc2ccc(N(C)C)cc2)o1	21µM*	-29	-6%	?	-3%	-1%
CC(=O)Nc1ccc(CCc2nc3ccccc3[nH]2)cc1	-11%	5	-4%	-4%	-1%	-5%
CCNC(=S)Nc1ccc(Cl)c(C(F)(F)F)c1	-95%	4	-10%	23µM*	-7%	0%
COc1ccc(C(C)(O)c2nc(-c3cccc(C(F)(F)F)c3)cs2)cc1 (stereo not drawn)	26µM*	0	0%	18µM*	.	?
N/N=C(/Cc1nc2ccccc2[nH]1)c1ccc([N+](=O)[O-])cc1	26µM*	-6	-29%	?	-6%	-6%
CSCCC(c1nc2ccccc2[nH]1)n1c(-c2ccc3ncccc3c2)nc2ccccc21 (stereo not drawn)	?	?	-14%	?	.	-21%
Cc1ccc(Cl)cc1N1CCN(C(=O)Cc2csc(Nc3nc(=S)[nH]c4ccccc34)n2)CC1	13µM*	31	9%	15µM*	-22%	1%
COC(=O)Cn1cc(C(=O)C2CC2)c2ccccc21	-1%	-89*	4%	-17%	8%	7%
O=c1[nH]c(N/N=C/c2ccc(O)cc2)nc2ccccc12	26µM*	63	0%	23µM*	-9%	0%

High-throughput results from PubChem BioAssay.
